Measured values from PubChem BioAssay.
The source made the active and inactive calls.

Assays:
[1] = small molecules captured by biotinylated probe aFSTL3 – biochemical, small-molecule microarray, fluorescence 635/667, stem cell growth factor project, primary screen (AID 1064); settings: higher = more signal;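 also: measures binding of the biotinylated anti-FSTL3 antibody to printed compounds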
[2] = binders from COS7 lysate, DM2A8 probe, primary screen, torsin A project, cell lysate, small-molecule microarray, fluorescence 635/667 (AID 1065); settings: higher = more signal, COS7 lysate expressing mutant human TOR1A
[3] = small molecules captured by biotinylated probe aFGF2 – biochemical, small-molecule microarray, fluorescence 635/667, stem cell growth factor project, primary screen (AID 1067); settings: higher = more signal;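 also: measures binding of biotinylated aFGF2 protein to printed compounds on slides; z-score merges feature fluorescence and signal-to-noise across triplicate slides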
[4] = small molecules captured by biotinylated probe aFGF10 – biochemical, small-molecule microarray, fluorescence 635/667, stem cell growth factor project, primary screen (AID 1071); settings: higher = more signal;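 also: score merges 667 nm spot intensity and signal to noise from triplicate slides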
[5] = biological target: Neurogenic locus notch homolog protein 2 (Homo sapiens) (UniProt Q04721); experiment: small molecules binding Notch2 protein – biochemical, small-molecule microarray, 635 nm fluorescence, stem cell growth factors, primary screen (AID 1073); settings: higher = more signal
[6] = biological target: Pro-neuregulin-1, membrane-bound isoform (Homo sapiens) (UniProt Q02297); experiment: small molecules binding neuregulin-1 protein – biochemical, small-molecule microarray, fluorescence 635/667, psychiatric disease protein project, primary screen (AID 1075); settings: NRG1 binding, 635 nm fluorescence, higher = more signal;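 also: score combines 667 nm spot fluorescence with signal to noise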
[7] = test system: Neuregulin-1 EGF-like domain; experiment: small molecules binding NRG1 EGF domain – biochemical, small-molecule microarray, 635 nm fluorescence, primary screen (AID 1081); settings: higher = more signal;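 also: binding of the protein to compounds printed on small-molecule microarray slides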
[8] = FRG1 expression reporter modulators in myotubes – cell-based, C2C12 myotubes, firefly/Renilla luciferase, luminescence, FRG1 inhibition for FSHD, primary screen (AID 1084); settings: FRG1 promoter luciferase, higher = more signal, called active from +8 up or from −8 down
[9] = small molecules captured by biotinylated probe aFST – biochemical, small-molecule microarray, fluorescence 635/667, stem cell growth factor project, primary screen (AID 1086); settings: higher = more signal;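 also: score merges 667 nm fluorescence with signal-to-noise of each printed compound spot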
[10] = binders of probe aHhip on microarray, primary screen, stem cell growth factor project, biochemical, small-molecule microarray, fluorescence 635/667 (AID 1087); settings: higher = more signal;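 also: score merges spot fluorescence at 667nm with spot signal to noise ratio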
[11] = test system: PRMT1 (protein arginine N-methyltransferase 1); experiment: small molecules binding arginine methyltransferase PRMT1 – biochemical, small-molecule microarray, 635 nm fluorescence, primary screen (AID 1088); settings: higher = more signal;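 also: binding of Prmt1 protein to compounds spotted on small-molecule microarray slides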
[12] = growth effects on S. cerevisiae YJM789 – YJM789 clinical isolate, OD600, 24 h, basal, primary screen (AID 1089); settings: higher = more signal, called active from +8 up or from −8 down;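 also: growth of clinical yeast isolate S. cerevisiae YJM 789 seeded 1000 cells per well; test concentration not given here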
[13] = S. pombe growth modifiers, basal conditions – strain 972, OD600, 24 h, no modulator, primary screen (AID 1090);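 also: basal condition with compound alone and no growth modifier present; test concentration not given here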; settings: S. pombe 972 growth, higher = more signal, called active from +8 up or from −8 down
[14] = budding yeast growth modifiers under rapamycin – strain BY4716, OD600, 96 h, primary screen (AID 1091); also: test concentration not given here; settings: S. cerevisiae BY4716 + rapamycin, higher = more signal, called active from +8 up or from −8 down
[15] = biological target: Torsin-1A-interacting protein 2 (Homo sapiens) (UniProt Q8NFQ8); experiment: small molecules binding lysate-expressed LULL1 – cell lysate, human LULL1 lysate, 635/667 nm fluorescence, primary screen (AID 1092); settings: small-molecule microarray, hLULL1 lysate binding, 635 nm fluorescence; higher = more signal;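 also: probe is lysate of COS7 cells overexpressing human LULL1; score merges per-feature 667 nm fluorescence with signal-to-noise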
[16] = optical density change of DRC41 E. coli – strain DRC41, OD650, 24 h, E. coli filamentation project, primary screen (AID 1093);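 also: MC1000 strain lacking acrAB efflux and sulA so SOS filamentation is blocked; test concentration not given here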; settings: E. coli DRC41 growth, higher = more signal, called active from +8 up or from −8 down
[17] = probe aLefty2 binding to arrayed compounds – biochemical, biotinylated probe, 635/667 nm fluorescence, primary screen (AID 1094); settings: small-molecule microarray, higher = more signal;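 also: score merges spot fluorescence near 667 nm with spot signal-to-noise ratio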
[18] = test system: Noggin (protein binding on small-molecule microarray); experiment: small molecules binding Noggin protein – biochemical, 635/667 nm fluorescence, primary screen (AID 1095); settings: 635 nm fluorescence, higher = more signal;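 also: score merges 667 nm feature fluorescence with signal to noise over triplicate slides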
[19] = biological target: Neurogenic locus notch homolog protein 3 (Homo sapiens) (UniProt Q9UM47); experiment: small molecules binding NOTCH3 protein – biochemical, 635/667 nm fluorescence, primary screen (AID 1096); settings: small-molecule microarray, 635 nm fluorescence, higher = more signal
[20] = probe aEGFR binding to arrayed compounds – biochemical, biotinylated probe, 635/667 nm fluorescence, primary screen (AID 1097); settings: small-molecule microarray, higher = more signal;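 also: probe is a biotinylated anti-EGFR antibody binding compounds printed on slides; score combines fluorescence near 667 nm and signal to noise of each spot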

Pro-neuregulin-1, membrane-bound isoform (Homo sapiens), sequence (Q02297 whole entry, looked up, the tested form may be a part, canonical isoform): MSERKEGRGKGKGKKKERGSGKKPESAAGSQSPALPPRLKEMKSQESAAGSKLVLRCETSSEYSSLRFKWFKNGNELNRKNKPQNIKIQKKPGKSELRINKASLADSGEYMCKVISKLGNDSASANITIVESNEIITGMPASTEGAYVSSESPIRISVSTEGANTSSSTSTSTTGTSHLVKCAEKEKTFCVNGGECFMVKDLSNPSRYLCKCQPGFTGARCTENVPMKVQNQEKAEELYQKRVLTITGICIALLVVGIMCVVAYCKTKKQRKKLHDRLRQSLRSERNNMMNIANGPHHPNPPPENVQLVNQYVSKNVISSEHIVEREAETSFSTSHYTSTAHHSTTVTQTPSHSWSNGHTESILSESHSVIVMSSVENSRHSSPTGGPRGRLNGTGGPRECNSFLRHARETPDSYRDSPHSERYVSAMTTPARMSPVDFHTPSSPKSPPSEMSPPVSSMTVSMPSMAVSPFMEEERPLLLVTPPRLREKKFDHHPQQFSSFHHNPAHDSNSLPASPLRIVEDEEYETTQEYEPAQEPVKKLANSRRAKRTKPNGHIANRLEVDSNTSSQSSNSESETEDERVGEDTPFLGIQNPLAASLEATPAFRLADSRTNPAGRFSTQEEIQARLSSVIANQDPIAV
Neurogenic locus notch homolog protein 3 (Homo sapiens), sequence (Q9UM47 whole entry, looked up): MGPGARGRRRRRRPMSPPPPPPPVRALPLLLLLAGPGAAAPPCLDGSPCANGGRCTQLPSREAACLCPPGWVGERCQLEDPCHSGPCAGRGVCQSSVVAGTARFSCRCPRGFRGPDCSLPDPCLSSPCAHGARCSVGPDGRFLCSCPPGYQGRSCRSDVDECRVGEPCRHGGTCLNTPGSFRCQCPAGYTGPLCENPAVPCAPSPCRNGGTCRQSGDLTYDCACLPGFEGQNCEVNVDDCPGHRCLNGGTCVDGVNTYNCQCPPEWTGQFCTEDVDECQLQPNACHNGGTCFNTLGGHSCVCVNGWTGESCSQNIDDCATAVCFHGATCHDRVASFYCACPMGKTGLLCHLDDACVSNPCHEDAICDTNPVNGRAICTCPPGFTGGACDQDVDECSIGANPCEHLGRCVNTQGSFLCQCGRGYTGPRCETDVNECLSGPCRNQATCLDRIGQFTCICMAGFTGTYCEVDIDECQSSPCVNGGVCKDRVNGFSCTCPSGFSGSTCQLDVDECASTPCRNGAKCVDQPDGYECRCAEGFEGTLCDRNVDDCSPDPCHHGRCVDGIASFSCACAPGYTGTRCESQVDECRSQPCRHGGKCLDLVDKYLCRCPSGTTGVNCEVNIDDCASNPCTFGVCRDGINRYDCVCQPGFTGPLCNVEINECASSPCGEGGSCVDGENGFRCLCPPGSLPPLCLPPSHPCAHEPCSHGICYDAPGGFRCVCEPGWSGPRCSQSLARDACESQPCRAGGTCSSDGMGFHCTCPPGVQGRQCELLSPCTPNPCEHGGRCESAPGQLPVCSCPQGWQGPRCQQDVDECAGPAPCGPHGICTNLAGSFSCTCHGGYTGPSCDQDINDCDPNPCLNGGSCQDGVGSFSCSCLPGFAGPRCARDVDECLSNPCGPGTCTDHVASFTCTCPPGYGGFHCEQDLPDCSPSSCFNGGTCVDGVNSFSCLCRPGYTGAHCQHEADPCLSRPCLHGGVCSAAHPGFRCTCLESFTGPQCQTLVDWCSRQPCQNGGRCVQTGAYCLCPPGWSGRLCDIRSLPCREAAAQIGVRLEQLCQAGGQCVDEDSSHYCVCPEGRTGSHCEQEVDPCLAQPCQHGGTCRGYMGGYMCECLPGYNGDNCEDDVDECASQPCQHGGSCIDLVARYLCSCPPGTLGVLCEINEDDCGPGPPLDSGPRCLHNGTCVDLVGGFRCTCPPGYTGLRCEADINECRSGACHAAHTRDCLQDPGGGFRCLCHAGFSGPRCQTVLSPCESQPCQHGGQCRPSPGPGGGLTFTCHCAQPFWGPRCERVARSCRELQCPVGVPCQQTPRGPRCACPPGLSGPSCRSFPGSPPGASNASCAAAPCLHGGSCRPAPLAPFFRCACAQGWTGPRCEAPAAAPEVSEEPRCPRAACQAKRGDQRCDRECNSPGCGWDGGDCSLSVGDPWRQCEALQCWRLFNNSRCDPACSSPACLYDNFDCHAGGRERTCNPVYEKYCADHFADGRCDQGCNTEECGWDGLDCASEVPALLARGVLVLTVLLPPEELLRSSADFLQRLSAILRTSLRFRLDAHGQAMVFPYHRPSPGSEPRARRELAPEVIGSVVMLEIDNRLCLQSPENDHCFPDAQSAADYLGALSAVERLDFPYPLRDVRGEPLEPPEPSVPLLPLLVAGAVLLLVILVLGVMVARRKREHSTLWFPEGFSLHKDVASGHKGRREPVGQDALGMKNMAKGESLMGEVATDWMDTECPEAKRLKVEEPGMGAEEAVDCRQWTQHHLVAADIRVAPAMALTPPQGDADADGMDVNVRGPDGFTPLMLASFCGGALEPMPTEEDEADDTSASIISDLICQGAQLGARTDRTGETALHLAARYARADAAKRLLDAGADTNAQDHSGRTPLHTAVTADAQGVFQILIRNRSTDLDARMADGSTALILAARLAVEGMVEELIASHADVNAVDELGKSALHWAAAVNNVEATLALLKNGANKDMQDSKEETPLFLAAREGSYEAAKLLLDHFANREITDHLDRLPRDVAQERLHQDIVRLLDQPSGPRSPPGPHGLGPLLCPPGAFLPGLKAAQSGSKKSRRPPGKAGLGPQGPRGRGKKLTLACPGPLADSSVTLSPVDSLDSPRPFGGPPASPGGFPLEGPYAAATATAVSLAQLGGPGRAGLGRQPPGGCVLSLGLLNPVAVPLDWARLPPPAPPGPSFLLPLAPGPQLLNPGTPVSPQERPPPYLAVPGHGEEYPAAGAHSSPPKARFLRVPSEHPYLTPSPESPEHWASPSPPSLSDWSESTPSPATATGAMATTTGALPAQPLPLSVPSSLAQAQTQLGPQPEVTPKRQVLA
Torsin-1A-interacting protein 2 (Homo sapiens), sequence (Q8NFQ8 whole entry, looked up): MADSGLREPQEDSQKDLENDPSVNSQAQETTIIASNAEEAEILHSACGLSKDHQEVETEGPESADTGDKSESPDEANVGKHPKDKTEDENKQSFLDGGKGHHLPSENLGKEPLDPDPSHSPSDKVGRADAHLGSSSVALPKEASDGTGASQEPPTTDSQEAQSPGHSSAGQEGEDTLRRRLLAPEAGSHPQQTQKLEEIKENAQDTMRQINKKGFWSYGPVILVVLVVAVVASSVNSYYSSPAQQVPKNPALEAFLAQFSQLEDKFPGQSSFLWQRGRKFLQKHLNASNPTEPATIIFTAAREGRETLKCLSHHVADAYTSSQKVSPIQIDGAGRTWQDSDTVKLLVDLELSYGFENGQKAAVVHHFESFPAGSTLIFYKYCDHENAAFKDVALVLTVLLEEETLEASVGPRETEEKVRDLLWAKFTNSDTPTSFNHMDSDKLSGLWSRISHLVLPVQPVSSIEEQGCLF

SMILES	composite z-score [1]	composite z-score [2]	composite z-score [3]	composite z-score [4]	composite z-score [5]	composite z-score [6]	composite z-score [7]	z-score [8]	composite z-score [9]	composite z-score [10]	composite z-score [11]	z-score [12]	z-score [13]	z-score [14]	composite z-score [15]	z-score [16]	composite z-score [17]	composite z-score [18]	composite z-score [19]	composite z-score [20]
CC=CC(O)C1C=CC2C(=O)N(c3ccccc3)C(=O)C2N1Nc1ccc(C(C)C)cc1 (stereo not given)	0.0035	0.238	0.125	0.771	1.65	1.52	1.26	0.715 (inactive)	1.16	-0.0024	1.53	0.842 (inactive)	0.877 (inactive)	1.06 (inactive)	3.13	-1.71 (inactive)	0.183	0.321	1.05	0.14
COCCCNC(=O)[C@@]1(C)c2ccccc2C(=O)N(Cc2cc(C(F)(F)F)cc(C(F)(F)F)c2)[C@H]1c1ccc(CO)cc1	0.472	-1.39	-0.103	-0.635	-0.664	1.59	0.738	-1.29 (inactive)	-0.0412	-0.134	1.55	-0.122 (inactive)	0.585 (inactive)	-0.777 (inactive)	3.01	0.666 (inactive)	-0.166	-1.08	-0.134	-0.26
O=C(OCCF)C1=CCC(c2cccc(Cl)c2)O1 (stereo not given)	-0.422	0.0213	-0.0907	0.193	0.926	-0.0442	1.03	-1.68 (inactive)	0.5	-0.226	0.581	-3.17 (inactive)	-0.988 (inactive)	2.82 (inactive)	0.856	-0.0288 (inactive)	-0.141	0.207	0.1	-0.0121
C=CCC(OC(C)=O)[C@@H]1[C@@H](N(Cc2cc3ccccc3o2)C(=O)c2ccc(C)cc2)c2cc(OCCCO)ccc2N1C(=O)c1ccc2ccccc2c1 (stereo not given in full)	-0.0336	0.117	-0.0785	0.339	0.112	-0.189	0.38	-2.76 (inactive)	-0.0921	-0.201	-0.21	-0.44 (inactive)	0.116 (inactive)	0.0217 (inactive)	0.346	1.65 (inactive)	-0.0258	0.341	-0.0158	-0.0536
C[N+](C)(C)CCCCCCNC(=O)[C@H]1C[C@H]2C(=O)N3CCC[C@H]3C(=O)N2[C@H]1c1ccc(O)cc1	0.159	1.01	-0.116	-0.0314	-0.967	1.96	1.37	3.58 (inactive)	-0.106	-0.0618	1.54	-0.842 (inactive)	-0.153 (inactive)	-0.185 (inactive)	2.96	0.89 (inactive)	0.0087	0.785	0.6	-0.36
CCCCCCc1nc(CCCc2cc3c(c(CCCCCC)n2)[Si](C(C)C)(C(C)C)OC3)cc2c1[Si](C(C)C)(C(C)C)OC2	-0.0039	0.0271	-0.149	-0.408	-0.955	-0.247	-0.774	0.521 (inactive)	-0.344	0.0274	-0.41	-0.506 (inactive)	-2.38 (inactive)	0.256 (inactive)	-0.134	-0.3 (inactive)	-0.208	0.257	-0.58	-0.287
COc1ccc([Si](C)(C)[C@@H]2[C@@H](CCn3cc([C@H](O)c4ccccc4)nn3)O[C@]3(C(=O)N(Cc4ccc(N5C(=O)c6cccc7cccc5c67)cc4)c4ccccc43)[C@H]2C)cc1	0.428	0.174	-0.162	-0.16	-0.574	0.569	0.594	-0.353 (inactive)	-0.587	-0.199	0.534	0.316 (inactive)	-0.197 (inactive)	1.64 (inactive)	1	1.05 (inactive)	-0.0237	-0.345	0.0481	-0.217
O=c1oc(-c2ccccc2)nc2cc(Br)ccc12	-0.0862	0.0961	-0.103	0.298	0.325	-0.0187	0.52	-0.409 (inactive)	0.127	-0.287	0.35	0.844 (inactive)	-1.43 (inactive)	-0.0605 (inactive)	0.711	0.258 (inactive)	-0.0478	0.625	0.693	-0.111
NC(=O)NCC#Cc1ccc2c(c1)[C@]1(C(=O)N2)[C@H](C(=O)N2CCCCCCC2)[C@H]2C(=O)O[C@H](c3ccccc3)[C@H](c3ccccc3)N2[C@@H]1c1ccc(OCCO)cc1	3.14	0.756	0.326	0.904	0.481	0.463	0.292	0.832 (inactive)	3.05	3.7	1.43	1.65 (inactive)	0.562 (inactive)	4.58 (inactive)	2.06	-0.219 (inactive)	1.63	1.47	1.02	0.864
Cc1cc(C)c(C(O)C2C=CC3C(=O)N(C)C(=O)C3N2Nc2ccccc2)c(C)c1 (stereo not given)	1.19	0.732	0.462	0.93	1.64	1.26	1.27	0.016 (inactive)	2.01	0.872	0.378	-0.304 (inactive)	0.569 (inactive)	-0.448 (inactive)	2.41	-1.32 (inactive)	1.24	0.0355	0.533	0.907
